Assay outcomes deposited in PubChem by National Center for Advancing Translational Sciences (NCATS).
This is a sample that favours compounds with a hit; in the whole collection about 1.8% have one here.
GLP-1R inv ag = GLP-1 receptor (human) inverse agonism; 410,000 tested, 1.6% active; AID 624417; Potency, µM (series often up to 38.3 µM), hits mostly inhibitors; HEK293 GLP-1R CRE-luciferase, luminescence, 24 h; GLP-1R form is constitutively active; further: nearly all actives have a fitted effect of over 55% in size
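Readout was luciferase luminescence, measured 12 min after detection reagent at room temperature. Beforehand, GLP-1R reporter HEK293 cells had sat 12 h, then received compounds for 24 hr at 37 deg C.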
PTHR1 ag = PTHR1 (human) receptor agonism; Potency, µM (titrated, usually from 115 µM), actives largely listed as activators; AID 743266; 410,000 tested, 0.075% active; Q03431; HEK293 GP2 PTHR1 cells, GloSensor cAMP luminescence, 1 h; further: nearly all actives have a fitted effect of over 55% in size
Target sequence (Q03431 whole entry, looked up): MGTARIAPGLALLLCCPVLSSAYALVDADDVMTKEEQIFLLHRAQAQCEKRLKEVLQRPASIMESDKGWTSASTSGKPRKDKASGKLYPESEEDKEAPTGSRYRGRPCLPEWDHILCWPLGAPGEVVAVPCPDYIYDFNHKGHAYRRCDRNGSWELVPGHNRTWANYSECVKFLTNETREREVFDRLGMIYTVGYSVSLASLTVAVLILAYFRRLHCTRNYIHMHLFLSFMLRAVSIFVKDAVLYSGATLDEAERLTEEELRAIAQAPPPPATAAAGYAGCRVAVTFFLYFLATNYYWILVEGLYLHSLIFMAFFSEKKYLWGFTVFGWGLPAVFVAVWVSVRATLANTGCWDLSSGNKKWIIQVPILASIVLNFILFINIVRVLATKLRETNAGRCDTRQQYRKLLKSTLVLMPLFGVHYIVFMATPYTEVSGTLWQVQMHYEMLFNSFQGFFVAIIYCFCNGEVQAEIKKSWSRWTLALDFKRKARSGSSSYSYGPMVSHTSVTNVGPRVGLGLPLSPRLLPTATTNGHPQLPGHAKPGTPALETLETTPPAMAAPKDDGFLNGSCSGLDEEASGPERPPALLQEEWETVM
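HEK-293-derived GP2 cells expressing PTHR1 and a GloSensor cAMP reporter, 3,000/well, plated overnight, given luciferin plus IBMX (each 0.5 mM as added) for 1 h at 37 °C, then compound for 1 h at 37 °C. Luminescence was read after 15 min at room temperature.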
GLP-1R agonist = agonists of human GLP-1 receptor; P43220; HEK293 GLP-1R CRE-luciferase, luminescence, 4-6 h; cells express a hypersensitive GLP-1R form; Potency, µM (doses to about 45.6 µM), most hits filed as activators; 380,000 tested, 0.007% active
HEK293 tox = cytotoxicity in counter-screen for GLP-1R inverse agonists; AID 624418; Potency, µM (titrated, usually from 38.3 µM), usual class: inhibitors; 410,000 tested, 0.13% active; HEK293 cAMP-luciferase reporter cells, luminescence, 24 h;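 further: loss of luciferase light is scored as toxicity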
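Here, cytotoxicity is scored as loss of luminescence. The MLSMR collection was tested on cells seeded in medium containing 10% Nu serum, with a 24 hr compound exposure preceded by 12 hours of culture.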
TSHR antagonist = blocks TSH signaling through the human TSH receptor | 330,000 tested, 0.2% active | TSHR-expressing cells, TSH-stimulated cAMP HTRF, 2 h; active compounds read low | activity change, negative = inhibition, % at 11.5 µM;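 active means activity change below a set negative limit, meaning inhibition stronger than a set level, cut at about -70% in these data; inconclusive means activity change between two set negative limits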
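Competitive HTRF cAMP read-out (cryptate anti-cAMP antibody, cAMP-d2; 30 min, room temperature) in freshly harvested TSHR cells. Compounds added before TSH at EC80 (4nM final), followed by 2 hours' incubation at 37 deg C.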
Hits are given with their value; 0 = inactive; ? = inconclusive; - = not tested or not shown. Unless noted, the call rests on the fitted dose curve; in most records, active means well fitted curve in the direction sought with a large enough effect; inconclusive means small, poorly fitted or top-dose-only effect, or another doubt; inactive means no such curve, though single readings can be large; an effect the other way counts as inactive or inconclusive.

SMILES	GLP-1R inv ag	PTHR1 ag	GLP-1R agonist	HEK293 tox	TSHR antagonist
CC(NC(=O)c1ccc(-c2ccccc2)cc1)C(c1ccccc1)N1CCOCC1 (centres undefined)	2µM	0	0	0	0
COc1ccc(S(=O)(=O)NCCSc2nnnn2-c2ccccc2)cc1OC	0	0	0	0	-
Cc1nc(C(=O)N2CCc3c([nH]c4ccccc34)C2c2cc(F)ccc2F)cs1 (centres undefined)	11µM	0	?	0	0
Cc1ccc(OCc2cc(C(=O)N3CCC(C(O)C(C)C)CC3)no2)cc1C (centres undefined)	11µM	0	0	0	0
Cc1cc(C)c(C)c(S(=O)(=O)N2CCC(C(=O)N3CCCC3)CC2)c1C	0	0	0	0	0
O=C1[C@H]2[C@@H](c3ccccc3)N[C@]3(CCCN(Cc4ccc(C(F)(F)F)cc4)C3=O)[C@H]2C(=O)N1Cc1ccccc1	11µM	0	0	0	-
O=C(c1ccccc1Br)N(Cc1ccco1)Cc1ccco1	?	0	-	0	-
Cc1ccc(S(=O)(=O)N2CCCc3cc(NS(=O)(=O)c4cc(F)ccc4F)ccc32)cc1	?	0	-	0	-
Oc1ccc(CNc2ccc(F)cc2)c2cccnc12	?	0	0	0	0
CC(C)N(Cc1nc(-c2ccccc2)no1)C(=O)C(Cl)(Cl)Cl	11µM	0	0	0	0
Clc1ccc2c(c1)C(C1=NCCN1)c1ccccc1CS2 (centres undefined)	3.16µM	0	0	?	0
COC(=O)CNC(c1ccccc1Cl)c1cc(Br)ccc1NS(=O)(=O)c1ccc(C)cc1 (centres undefined)	3.5µM	0	0	0	0
COc1ccccc1CNC(=O)c1cc2sccc2n1Cc1ccc(Cl)cc1	0	0	0	0	-
Cc1ccc(C)c(N/C(N)=N/c2nc(C)cc(C)n2)c1	8.91µM	0	0	?	0
Cc1ccccc1CNC(=O)c1cnc2sc(N3CCC(C)CC3)nn2c1=O	0	0	-	0	-
O=S(=O)(c1ccc(Cl)cc1)c1nc(-c2cccs2)oc1SCc1ccccc1F	10µM	0	-	0	-
O=C1C(=O)N(C2CCN(S(=O)(=O)c3ccccc3)CC2)CCN1Cc1ccccc1	0	0	-	0	-
O=C(COC(=O)c1c2c(nc3ccccc13)/C(=C\c1cccs1)CCC2)Nc1ccccc1	0	0	0	0	0
Cc1cc(Br)ccc1NC(=O)CNC(=O)CN1C(=O)NC2(CCCCCC2)C1=O	0	0	0	0	0
CN(CC(=O)NC(=O)NCc1ccccc1)Cc1ccc(Cl)cc1	?	0	0	0	0
NC(N)=N/N=C/c1ccc(Br)cc1	5.01µM	0	0	?	0
CC1CCCC(C)N1C(=O)CSc1nnc(C2CCCCC2)o1 (centres undefined)	3.2µM	0	0	0	0
CCc1ccc(OCCNC(=O)c2ccccc2SCc2ccc(F)cc2)cc1	8.9µM	0	0	0	0
CC(C)C[C@@H](NC(=O)[C@H](Cc1ccccc1)NC(=O)c1cnccn1)B(O)O	-	-	0	-	-
COc1ccc(-c2cc3nccc(-c4cc(Cl)c(C)cc4O)n3n2)cc1	0	0	0	0	-
SMILES	GLP-1R inv ag	PTHR1 ag	GLP-1R agonist	HEK293 tox	TSHR antagonist
Cc1ccc(NC(=S)N=Nc2c(O)[nH]c3ccccc23)cc1	?	0	0	4µM	0
CCSc1nnc(-c2cnn(-c3ccccc3)c2-n2cccc2)n1C	0	0	0	0	0
Cc1cc(C)c2c(CC(=O)N(Cc3ccc(Cl)cc3)Cc3ccco3)coc2c1	?	0	-	0	-
COc1ccc2cc(Br)ccc2c1CC(=O)NC(C)(C)C	13µM	0	0	0	0
COc1ccc(-c2cc(-n3c(C(F)(F)F)nc4ccccc43)n(CCC#N)n2)cc1	10µM	0	0	0	0
CCOC(=O)c1cc(-c2ccc(C)cc2)n(CC(=O)NC2CCCCCC2)c1C	0	0	0	0	-
COc1cc(CN(C2CC2)S(=O)(=O)c2ccccc2Br)cc(OC)c1	10µM	0	0	0	0
CC(=O)Oc1c(C)cc(Cl)cc1C(=O)Nc1ccc([N+](=O)[O-])cc1Cl	0	0	0	?	-82
O=C(O)COc1ccccc1/C=N/NC(=O)c1cc2ccccc2cc1O	0	25µM	0	0	0
